Screens deposited in PubChem BioAssay by Broad Institute.
AF4-AF9 inh – blocks AF4 peptide binding to human AF9 | P42568 | AlphaScreen, biotin-AF4 peptide binding to FLAG-AF9 | inhibition, % at 10 µM | actives 0.47% (n = 350,000);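 active = every replicate reaching a set inhibition limit, whatever the replicate mean, cut at about 25% in these data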;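 note: 0% = plate neutral control median and 100% = total signal loss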
Target sequence (P42568 whole entry, looked up): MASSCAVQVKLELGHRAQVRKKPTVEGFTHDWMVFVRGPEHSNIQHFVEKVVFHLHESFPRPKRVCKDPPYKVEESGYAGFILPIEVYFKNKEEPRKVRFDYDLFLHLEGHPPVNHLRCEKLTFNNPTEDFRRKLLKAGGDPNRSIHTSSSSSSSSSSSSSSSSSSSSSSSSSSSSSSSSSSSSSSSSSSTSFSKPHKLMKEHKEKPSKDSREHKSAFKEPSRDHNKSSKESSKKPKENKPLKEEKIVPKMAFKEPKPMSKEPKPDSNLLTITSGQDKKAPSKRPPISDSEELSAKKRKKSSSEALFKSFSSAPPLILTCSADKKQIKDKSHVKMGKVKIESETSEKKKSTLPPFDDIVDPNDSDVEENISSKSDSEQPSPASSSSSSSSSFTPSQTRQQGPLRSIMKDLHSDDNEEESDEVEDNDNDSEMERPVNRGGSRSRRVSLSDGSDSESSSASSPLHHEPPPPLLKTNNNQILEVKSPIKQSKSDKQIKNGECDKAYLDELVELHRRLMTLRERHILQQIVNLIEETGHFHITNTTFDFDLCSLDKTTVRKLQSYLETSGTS
esBAF inh – SWI/SNF esBAF complex inhibition; mouse ES cells, Bmi1-luciferase knock-in reporter, 24 h; 100% = twice the neutral-well signal; actives 2% (n = 350,000); reporter increase, % at 12.5 µM; in the data active = activation above about 40%;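 note: 0% = median of the plate's neutral control wells and 100% = double that signal; a rise in the Bmi1 reporter signal indicates esBAF inhibition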
Wnt act – Wnt/beta-catenin pathway activation; actives 1.2% (n = 300,000); Wnt/beta-catenin reporter cell assay, activator, plate reader; activation, % at 9.35 µM; in the data active = activation above about 30%, passing the limit was not always enough;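 note: 0% = neutral control wells and 100% = positive control wells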
MITF act – activators of MITF-driven TRPM1 promoter activity in SK-MEL-5 cells; SK-MEL-5 TRPM1-promoter luciferase, 24 h; % of positive control, neutral wells = 0; activation, % at 12.5 µM; actives 0.75% (n = 300,000); AID 588334;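 active = mean activation of at least 80% with every replicate also reaching 80%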;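 note: 0% = neutral control wells and 100% = parthenolide positive control wells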
rRNA inh HTS – inhibits bacterial ribosomal RNA function over humanized ribosomes | E. coli WT GFP vs humanized-ribosome RFP mutants, fluorescence, 24 h; active compounds read low; DMSO median 0, no signal -100 | GFP signal change (wild-type ribosome), % (test concentration not listed) | actives 1.6% (n = 350,000);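 active = significant combined selectivity score with lowered wild-type GFP, culture density cut under 30%, mutant RFP and density less affected; inactive = any of these conditions unmet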
Numbers without * were called inactive; ? = inconclusive; · = no result given. A selection: hits, their analogues and other compounds. The true share with any hit is near 3.7%.

SMILES | AF4-AF9 inh | esBAF inh | Wnt act | MITF act | rRNA inh HTS
COc1cccc(C2(O)CC(C(F)(F)F)=NN2C(=O)c2ccccn2)c1 (stereo not given) | -0.6 | · | 45.4* | 36.4 | -15.1
COc1ccc(CNC(=O)/C=C/[C@H]2O[C@@H](n3cnc4c(NC(=O)c5ccccc5)ncnc43)[C@H](O)[C@@H]2O)cc1 | -1.2 | 5.3 | -2.4 | · | 2.1
Cn1c(SCC(=O)c2ccccc2)nnc1-c1ccco1 | · | 34.4 | 39.9* | 30.0 | ·
COc1ccc(OC)c(C(=O)CSc2nnc(-c3cccnc3)n2C)c1 | · | · | · | -13.4 | ·
CC(C)NC(=O)c1ccc(CNC(=O)OCC(F)(F)F)cc1 | · | -8.1 | 0.8 | 5.6 | ·
Oc1ccc(Br)cc1-c1cc(-c2ccccc2)n[nH]1 | · | · | · | -1.5 | ·
COc1ccc2nc(-c3ccc(N)cc3)[nH]c2c1 | · | -46.4 | 69.1* | -29.7 | ·
Cc1ccc(NC(=O)c2nnn(-c3cc(C)cc(C)c3)c2N)cc1 | · | 48.5* | 31.2* | · | ·
COc1ccc(C(=O)Nc2cc3c(cc2Cl)OCCCO3)cc1 | · | 58.9* | · | 77.1 | ·
CCCNC(=O)[C@@H]1[C@@H](CO)[C@@H]2Cn3c(cccc3=O)[C@@H]2N1Cc1ccccn1 | -1.4 | 2.8 | · | · | -1.6
C[C@H]1CN([C@@H](C)CO)S(=O)(=O)c2ccc(-c3ccncc3)cc2O[C@H]1CN(C)C(=O)CN(C)C | -4.6 | -7.3 | · | · | 5.4
CC1(C(=O)NS(=O)(=O)c2ccc(C#N)cc2)CCN1C(=O)c1cccc(F)c1 (stereo not given) | -4.3 | -1.7 | 49.1* | · | 13.8
CC(OC(=O)CC1CCCCC1)C(=O)Nc1ccc(S(N)(=O)=O)cc1 (stereo not given) | 0.3 | · | -0.9 | 5.9 | -3.4
Cc1ccc(NC(=O)COC(=O)/C=C/c2ccco2)cc1S(=O)(=O)N(C)C | · | · | · | -21.3 | ·
O=C(c1cccc(F)c1)N1CC(=O)N2[C@H](CO)[C@@H](c3ccc(-c4ccccc4)cc3)[C@@H]2C1 | · | · | · | · | 4.1
CCS(=O)(=O)N1CC2(CN(Cc3ccc4c(c3)OCO4)[C@@H](CO)c3[nH]c4cc(OC)ccc4c32)C1 | · | · | · | · | -8.2
Cc1ccc(S(=O)(=O)N2CCN(C(=O)CN(Cc3ccco3)Cc3cccs3)CC2)cc1 | -0.2 | 0.7 | -1.4 | -2.2 | 2.0
O=C(N/N=C/c1ccccc1C(F)(F)F)c1ccc2nc[nH]c2c1 | 5.6 | 17.2 | 6.1 | 43.6 | -24.9*
CCOc1ccc2nc(SCC(=O)c3ccc(Cl)s3)sc2c1 | · | · | · | 2.6 | ·
O=C(NNc1nc2c(F)cccc2s1)c1cc(=O)c2ccccc2o1 | 2.0 | 3.4 | 8.4 | -14.4 | -50.9*
COc1ccc(-c2ccc(OC)cc2)cc1 | · | 53.7* | · | ? | ·
COc1ccc2c(c1)CCc1c(C(=O)NCc3cccnc3)noc1-2 | -0.8 | 19.4 | 14.3 | 37.5 | 3.9
CCOc1ccc(C(=O)N(CC(=O)Nc2cccc(C)c2C)CC2CCCO2)cc1OC (stereo not given) | -2.3 | -8.0 | 51.5* | 0.2 | 4.7
COC(=O)N/N=C/c1cn(Cc2ccccc2Cl)c2ccccc12 | 1.9 | · | -0.4 | -4.5 | -25.8*
Cc1ccccc1-c1ccc2c(c1)O[C@@H](CN(C)C(=O)Nc1ccc(C(F)(F)F)cc1)[C@H](C)CN([C@H](C)CO)S2(=O)=O | 1.4 | 3.1 | · | · | 3.8
SMILES | AF4-AF9 inh | esBAF inh | Wnt act | MITF act | rRNA inh HTS
CCCC(=O)Nc1ccc2c(c1)OC[C@H](C)N(Cc1cccc(F)c1)C[C@@H](C)[C@H](OC)CN(C)C2=O | 2.4 | 7.7 | · | · | -8.4
CCCNC(=O)C[C@@H]1C[C@@H]2c3cc(NC(=O)NC4CCCC4)ccc3O[C@@H]2[C@H](CO)O1 | 2.0 | 3.1 | · | · | -0.6
COc1ccc2c3c(n(C)c2c1)[C@H](CO)NCC31CN(Cc2ccccc2F)C1 | 54.0* | · | · | · | 2.7
CC(Oc1ccc(Cl)cc1Cl)c1nc(-c2ccc(NC(=O)c3cccnc3)cc2)no1 (stereo not given) | · | 11.0 | · | -0.2 | ·
CN1C2=CC=CC=CC2=[N+](C)C12C([N+](=O)[O-])=CC(=[N+]([O-])[O-])C=C2[N+](=O)[O-] (stereo not given) | 2.8 | -6.2 | 106.3* | · | 0.7
COc1ccc(-c2ccc(C(=S)N3CCN(C(C)=O)CC3)o2)cc1 | · | 2.9 | -1.6 | 11.2 | ·
CCOc1ccc(NC(=S)Nc2cccc3ccccc23)cc1 | 6.1 | 32.9 | 31.4* | 13.6 | -13.4
CC(C)(C)n1cnc2cc(NC(=O)c3ccc(Cl)cc3)ccc21 | -0.8 | 6.7 | 42.7* | · | -17.7
Cc1ccc2c(c1)cc(CN(Cc1ccco1)C(=O)COc1ccccc1)c1nnnn12 | · | -2.5 | -5.5 | · | ·
COc1ccc(C2=Nc3ccccc3NC(=O)C2N(CCc2cc(OC)cc(OC)c2)C(C)=O)cc1 (stereo not given) | 3.9 | 5.1 | 2.3 | · | -6.2
